# This excerpt belongs to a sample that is enriched for hits.
# HIV RNase H inh-1 – inhibitors of HIV-1 reverse transcriptase RNase H; P04585; RT-RNase H RNA/DNA duplex cleavage, fluorescence; inhibition, % at 10 µM; 65,000 compounds, 1.9% hits; AID 565; in the data active = inhibition above about 50%
# HIV RNase H inh-2 – confirmation of HIV-1 reverse transcriptase RNase H inhibitors. shares compounds with HIV RNase H inh-1. Recombinant RT RNase H, fluorescent RNA/DNA duplex cleavage. inhibition, % at 10 µM. 1,000 compounds, 39% hits. AID 651; in the data active = inhibition above about 48%; inconclusive = no clear call, values can overlap the other calls
# An asterisk follows results filed as active; ? = inconclusive.
SMILES,HIV RNase H inh-1,others
CCCCCn1c(SCCc2ccccc2)nc2c1c(=O)[nH]c(=O)n2C,11,
CC(=O)/C(CN1CCCCC1)=N\O,-10,
COc1ccc(C2CC(=O)N3CN(c4ccccc4F)CSC3=C2C#N)cc1OC (stereo not drawn),59*,
COc1ccc2ccccc2c1C1CC(=O)N2CN(Cc3ccco3)CSC2=C1C#N (stereo not drawn),6,
C=CCn1c(N)c(C(=O)N2CCN(C)CC2)sc1=S,29,
CCCCCCC(=O)N(O)C1CC(=O)N(c2ccc(Br)cc2)C1=O (stereo not drawn),24,
CCOC(=O)Nc1nnc(-c2cccc(OC)c2)s1,0,
Cc1sc2nc(C(C)Nc3ccccc3N3CCOCC3)[nH]c(=O)c2c1C (stereo not drawn),65*,HIV RNase H inh-2=78*
O=C(COC(=O)c1ccco1)Nc1ccccc1,-2,
O=C(CSc1nc(-c2ccc(F)cc2)cs1)N1CCN(C(=O)c2ccco2)CC1,-24,
CCCCN(Cc1ccccc1)C(=O)c1cnc2n(c1=O)CCS2,2,
CC(C)(C)NC(=O)CN(Cc1cccnc1)C(=O)c1csnn1,7,
Cc1cc(S(=O)(=O)Nc2ccccc2C(=O)O)ccc1Cl,-18,
CCN(CC)C1=CC(=O)OC12CCCCC2,55*,HIV RNase H inh-2=65*
COCCn1c(-c2ccc(-c3ccccc3Cl)o2)nc2c1c(=O)[nH]c(=O)n2CC(C)C,73*,HIV RNase H inh-2=73*
O=C(NCc1ccco1)c1cc2cc3ccc(Cl)cc3nc2o1,66*,HIV RNase H inh-2=58*
O=c1cc(O)nc(SC23CC4CC(CC(C4)C2)C3)[nH]1,2,
CCCCn1c(O)c(C=NC2CCCCC2N)c(=O)[nH]c1=O (stereo not drawn),-4,
Cc1ccc(NCc2nnc(SCC(N)=O)n2CCc2ccccc2)cc1,-1,
CC(=O)Nc1cccc(Oc2cc(C#N)c(C#N)cc2N2CCCCCC2)c1,-27,
N#Cc1ccc(CN2CCN(C(=O)c3ccccc3)CC2)c(Cl)c1,5,
C1=C(CCNC2=NCCCCC2)CCCC1,-5,
Cc1cc(C(=O)CSc2nnnn2-c2ccccc2)c(C)n1CC1CCCO1 (stereo not drawn),9,
C=CCn1c(N)c(C(=O)NCCC2=CCCCC2)sc1=S,81*,HIV RNase H inh-2=87*
CCOc1cc(C(=O)N2CCN(c3ccccc3)CC2)cc(OCC)c1OCC,1,
SMILES,HIV RNase H inh-1,others
COC(=O)c1sc(NC(=O)c2cnccn2)c(C(=O)OC)c1C,6,
CCCCn1c(=O)[nH]c(=O)c2c1nc(COC(=O)c1c(C)noc1C)n2CCC,-15,
Fc1ccc(-c2nnc3sc(C4COc5ccccc5O4)nn23)cc1 (stereo not drawn),-15,
O=C(CSc1nc2ccccc2[nH]1)NCCCn1ccnc1,3,
COCCn1c(=NC(=O)CSCC(=O)Nc2cc(C)on2)sc2cc(C(=O)OC)ccc21,-2,
CCOc1ccc(NC(=O)CSc2nnc(COc3c(C)cccc3C)o2)cc1,2,
CCOC(=O)c1c(NC(=O)c2cccs2)sc2c1CCCC2,2,
Cc1cccc2cc(C(c3nnnn3CC3CCCO3)N3CCCc4ccccc43)c(=O)[nH]c12 (stereo not drawn),7,
CC1=C(C(=O)Nc2ccc(Cl)cc2)C(c2cccs2)n2nnnc2N1 (stereo not drawn),73*,HIV RNase H inh-2=5
COc1ccc(OC)c(C(=O)COC(=O)c2ccccc2O)c1,-10,
CCCC(c1nnnn1CCOC)N1CCN(c2cccc(OC)c2)CC1 (stereo not drawn),-21,
CSc1nsc(SCC(=O)Nc2c(C)n(C)n(-c3ccccc3)c2=O)n1,-10,
CC(C)Sc1nc2c(c(=O)[nH]c(=O)n2C)n1Cc1ccc(Cl)cc1,27,
CC(C)N1C(=O)CCC1C(=O)N1CCCc2ccccc21 (stereo not drawn),-2,
O=S(=O)(c1ccc2oc(-c3ccncc3)nc2c1)c1ccc2oc(-c3ccncc3)nc2c1,-10,
CCn1nnnc1SCC(=O)c1cc(OC)ccc1OC,5,
Cc1ccc(S(=O)(=O)N(C)CCCC(=O)n2nc(C)cc2C)cc1,1,
CSc1nnc2c(n1)OC=Nc1ccccc1-2,-11,
O=C(CN1C(=O)C2C3C=CC(C3)C2C1=O)NCc1ccc2c(c1)OCO2 (stereo not drawn),-6,
CS(=O)(=O)N(CC(=O)Nc1cccc(F)c1)Cc1ccccc1,-7,
COC(=O)CCN(c1ccccc1)S(=O)(=O)c1ccc(OC)cc1,-4,
COc1ccc(Cc2nnc3n2N=C(c2cc4ccccc4o2)CS3)cc1OC,71*,HIV RNase H inh-2=47
c1cncc(-c2nn3c(Cn4cnc5ccccc54)nnc3s2)c1,97*,HIV RNase H inh-2=68*
CCOC(=O)c1c(NC(=O)OC)sc2c1CCC2,-15,
CCn1c(COc2ccccc2C)nnc1SCC(=O)CC(=O)Nc1ccccc1,-7,
SMILES,HIV RNase H inh-1,others
COc1ccc(N2CCN(Cc3cc(=O)oc4cc(C)c(Cl)c(C)c34)CC2)cc1,72*,HIV RNase H inh-2=68*
CN(C)c1nc2c(c(=O)[nH]c(=O)n2C)n1Cc1ccccc1Br,-11,
CCOc1ccc2nc(NS(=O)(=O)c3ccc4c(c3)n(C)c(=O)n4C)sc2c1,-39,
CC(=O)C1=C(C)NC(SCC(=O)c2ccccc2)=C(C#N)C1CC(C)C (stereo not drawn),15,
CC(=O)Oc1ccc(NC(=O)CSc2ccccc2)cc1,-31,
CC1CCN(C(=O)CSc2nncn2-c2ccccn2)CC1,76*,HIV RNase H inh-2=37
Brc1ccccc1-c1nnc2sc(Cc3ccccc3)nn12,-108,
C[C@@H]1CCC[C@H](C)N1NC(=O)c1ccc(Cl)c(S(N)(=O)=O)c1,-9,
CCOC(=O)CCc1c(C)nc(SCCCn2c(=O)[nH]c3ccccc32)c(C#N)c1C,86*,HIV RNase H inh-2=20
CCN(CC)CCNC(=O)c1sc2nc(-c3ccccc3)cn2c1C,1,
O=C(O)c1cc(-c2ccco2)nc2ccc(Br)cc12,78*,HIV RNase H inh-2=8
c1ccc(Cc2nnc3sc(-c4cccs4)nn23)cc1,85*,HIV RNase H inh-2=33
COc1ccc(CCC(=O)Nc2nc3c(s2)CN(C)CC3)cc1OC,2,
COc1ccc(CN(C#N)c2nc(SC)nc(N(C)C)n2)cc1,-17,
CC1CCCC(C)N1c1nnc(N)s1 (stereo not drawn),25,
CCOC(=O)CSc1nc2c(c(=O)[nH]c(=O)n2C)n1CCc1ccccc1,-2,
CCOC(=O)c1c(N)sc(=S)c2c1CCC2,48,
c1ccc2c(c1)OCC(c1nnc3n1-c1ccccc1SC3)O2 (stereo not drawn),-27,
Cc1cc(-c2ccccc2)nn1-c1nc2c(c(=O)[nH]c(=O)n2C)n1C,-22,
CC1(C)CSC(=S)N1S(=O)(=O)c1ccccc1,-45,
C=CCSc1nc2ccccc2n1Cc1nnc(-c2cccs2)o1,-13,
COc1ccc(NC(=O)CSc2nc(-c3ccncc3)nn2CC(=O)N2CCCC2)cc1,3,
CCOC(=O)C(CC)n1cnc2c(nnn2-c2ccc(OC)cc2)c1=O (stereo not drawn),-6,
CCCCOC(=O)Nc1cc(OC)c(Cl)cc1OC,-32,
Cc1cc(NC(=O)COc2cccc(C)c2C)no1,-5,
COc1cc(-c2nn3c(Cc4ccccc4)nnc3s2)cc(OC)c1OC,91*,HIV RNase H inh-2=80*
Cc1ccc(C(=O)NC(C)(COc2nonc2C)COc2nonc2C)cc1,5,
CCOC(=O)c1ccc(N=Cc2nc(-c3ccccc3)oc2OC(C)=O)cc1,75*,HIV RNase H inh-2=1
